In the library only some 3.5% were active in any assay of this set; here they are far more common.
Sm TGR block – blocks Schistosoma mansoni thioredoxin glutathione reductase; Q962Y6; purified TGR, DTNB reduction, TNB absorbance 405 nm; Potency, µM (highest dose often 114 µM), without a hit: at the top dose activity change, negative = inhibition, actives largely listed as inhibitors; hit rate 3% among 360,000; AID 485364; note: % is set by controls: 0 for no effect and ±100 for the full control effect; nearly all actives have a fitted effect of over 60% in size
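First, TGR (20 nM dispensed) and NADPH were mixed with compound. Second, a 15 min room-temperature incubation followed. Third, further NADPH and then DTNB were added to start the reaction. Finally, TNB absorbance was monitored kinetically.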
RE007 growth inh – less growth of the S. pombe RE007 Vpr strain. Potency, µM (top dose mostly 92.2 µM), for inactives: top-dose activity change, negative = less growth, most hits filed as inhibitors. AID 651644. S. pombe RE007 Vpr strain, BacTiter-Glo ATP luminescence, 24 h. hit rate 0.21% among 360,000; active = well fitted falling curve with a large enough effect; inconclusive = small, poorly fitted or top-dose-only effect; inactive = no such curve, though single readings can be large or run the other way; note: % is set by controls: 0 for no effect and ±100 for the full control effect; nearly all actives have a fitted effect of over 50% in size
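Fission yeast strain RE007, carrying one chromosomally integrated HIV-1 vpr copy, was seeded at OD 0.01 in PMG+AL medium with 23 nL pinned compound. After 24 h at 30 °C and 99% humidity, viability was read by BacTiter-Glo luminescence.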
Giardia FBPA inh – Giardia lamblia aldolase inhibition | Potency, µM (series often up to 59.6 µM), inactives show at the top dose activity, negative = inhibition, usual class: inhibitors | hit rate 0.71% among 290,000 | A8B2U2 | purified Giardia FBPA; note: % is set by controls: 0 for no effect and ±100 for the full control effect; nearly all actives have a fitted effect of over 55% in size
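Giardia FBPA (40 nM reagent) was preincubated 10 min at RT with compound (up to 57.5 uM final), then substrate plus GAPDH/TPI/NAD/arsenate coupling system with diaphorase/resazurin was added; resorufin fluorescence (525/598 nm) was read after 20 min.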
NS1 function inh – blocks influenza NS1 protein function | Potency, µM (doses to about 46.1 µM), without a hit: at the highest dose activity, positive = more growth | hit rate 0.4% among 270,000; calls by dose curve; note: actives are rising curves; nearly all actives have a fitted effect of over 50% in size
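Compounds were scored for reversing the slow growth caused by influenza A NS1 in S. cerevisiae, measured by optical density at 600 nm. Assay medium contained 2% galactose at pH 6.0; NS1-free yeast of the same strain were the positive control.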
TbPYK inhibitor – inhibitors of Trypanosoma brucei pyruvate kinase; TbPYK enzyme, Kinase-Glo Plus ATP luminescence, 45 min; Potency, µM (doses to about 76.8 µM), without a hit: top-dose activity, negative = inhibition, hits mostly inhibitors; hit rate 0.12% among 410,000; note: % is set by controls: 0 for no effect and ±100 for the full control effect; nearly all actives have a fitted effect of over 50% in size
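Activity of T. brucei pyruvate kinase was followed by Kinase-Glo Plus luminescence after the enzyme reacted 45 min at room temperature with 130 uM ADP (final) and substrate. Test compounds were added before ADP at multiple concentrations.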
LmPK inhibitor – blocks Leishmania mexicana pyruvate kinase activity; hit rate 0.37% among 290,000; Potency, µM (doses to about 57.5 µM), for inactives: at the top dose activity change, negative = inhibition, most hits filed as inhibitors; purified LmPK, Kinase-Glo ATP luminescence, 1 h; note: % is set by controls: 0 for no effect and ±100 for the full control effect
Target sequence (Q27686 whole entry, looked up): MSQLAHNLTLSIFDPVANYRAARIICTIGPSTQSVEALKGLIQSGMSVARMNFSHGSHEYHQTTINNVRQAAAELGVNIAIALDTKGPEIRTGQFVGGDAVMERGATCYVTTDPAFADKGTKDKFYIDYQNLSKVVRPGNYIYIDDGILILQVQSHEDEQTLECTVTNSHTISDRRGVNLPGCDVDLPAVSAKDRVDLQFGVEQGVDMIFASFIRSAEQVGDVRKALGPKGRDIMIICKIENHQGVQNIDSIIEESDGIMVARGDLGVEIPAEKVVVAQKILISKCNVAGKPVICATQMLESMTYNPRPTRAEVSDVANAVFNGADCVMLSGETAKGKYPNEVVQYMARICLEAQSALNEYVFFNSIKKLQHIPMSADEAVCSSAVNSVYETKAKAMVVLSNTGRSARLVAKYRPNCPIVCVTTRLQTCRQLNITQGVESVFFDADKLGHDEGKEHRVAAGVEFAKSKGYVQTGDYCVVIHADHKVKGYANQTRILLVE
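Kinase-Glo luminescence read after 1 h RT reaction of 0.1 nM LmPK with 0.5 mM PEP and 0.1 mM ADP. Activity scaled between uninhibited and enzyme-free controls.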
* marks the source's active call; other numbers are inactive results; ? = inconclusive; nt = no result given; [ ] = dose if it differs, or a comment. Unless noted, calls come from the whole dose curve; as a rule, active = well fitted curve in the direction sought with a large enough effect; inconclusive = small, poorly fitted or top-dose-only effect, or another doubt; inactive = no such curve, though single readings can be large; an effect the other way counts as inactive or inconclusive. Potency is the fitted concentration of half-maximal effect.

SMILES	Sm TGR block	RE007 growth inh	Giardia FBPA inh	NS1 function inh	TbPYK inhibitor	LmPK inhibitor
CCC1CN(C(=O)Nc2cccc3c2CCCC3)c2cc(C)ccc2O1 (stereo not given)	9%	nt	nt	nt	-1%	nt
COc1cccc(C(=O)Nc2ccc(-c3nc4ccccc4s3)cc2Cl)c1	2%	nt	nt	nt	1%	nt
CN(C)S(=O)(=O)c1ccc(Cl)c(NC(=O)COC(=O)/C=C/c2ccco2)c1	35µM*	15%	3%	8%	-9%	5%
O=C(/C=C/c1ccccc1[N+](=O)[O-])c1ccccc1Br	-20%	28µM*	0%	-85%	5%	-2%
COc1ccccc1CNC(=O)C(=O)NCC(c1ccco1)S(=O)(=O)c1ccc(C)cc1 (stereo not given)	-26%	nt	nt	nt	-6%	nt
Cc1ccsc1CCN1C(=O)N(c2ccc(F)cc2)C(=O)C1CC(=O)Nc1ccccc1 (stereo not given)	8%	nt	nt	nt	0%	nt
Cc1cc(C)cc(NC(=O)C(=O)NCC(c2ccc3c(c2)OCO3)N2CCN(C)CC2)c1 (stereo not given)	1%	nt	nt	nt	1%	nt
NC(=O)CCn1c(C(=O)c2cc(Cl)c(N)c(Cl)c2)c2ccccc2[n+]1[O-]	4%	7%	8%	-4%	0%	-1%
O=C1NC(=O)C(=Cc2coc3ccc(O)cc3c2=O)C(=O)N1	?	-4%	-8%	-1%	?	-6%
Cc1ccc2nsnc2c1NC(=O)c1ccc(-c2cc(Cl)ccc2Cl)o1	40µM*	-7%	-25%	17%	4%	12%
CCc1ccc(NC(=O)c2ccc3c(c2)nnn3CC)cc1	8%	nt	nt	nt	3%	nt
COc1ccc(-c2nc3ccccc3o2)cc1NC(=O)c1cccnc1	1%	nt	nt	nt	5%	nt
NC(=O)c1ccc(-n2nnnc2SCC(=O)c2ccc(O)c(O)c2)cc1	-3%	-12%	-5%	nt	-9%	-6%
N#Cc1ccc(/C=C/C(=O)c2ccco2)cc1	?	18µM*	-7%	-37%	-3%	2%
COc1ccccc1-n1c(C)nnc1SCC(=O)Nc1cccc(C(C)=O)c1	0%	-1%	-2%	-1%	-1%	-3%
O=C(NNc1cc(Br)c(O)c(Br)c1)c1ccccc1	18µM*	?	?	nt	-16%	?
COc1ccc(Cl)cc1NC(=O)c1c(NCc2ccc(C)o2)sc2c1CCCC2	28µM*	nt	nt	nt	?	nt
Cc1cc(-n2c(C)cc(C(=O)CN3C(=O)C(=O)N(C)C3=O)c2C)no1	nt	20%	nt	nt	2%	nt
Oc1ccc(CNc2ccc(C(F)(F)F)cc2Cl)c2cccnc12	1µM*	nt	nt	nt	nt	nt
CCOc1ccc(NC(=O)CSc2nc3nc(C)c(Cc4ccccc4)c(C)n3n2)cc1	-4%	nt	nt	nt	3%	nt
COc1ccc(-c2cc(OC(=O)c3ccccc3)c3c(C)oc(C)c3c(=O)c2)cc1OC	?	nt	nt	nt	-2%	nt
C=CCOC(=O)c1cc(-c2ccc(/C=C3\C(=O)NC(=O)C(C#N)=C3C)o2)ccc1Cl	7.9µM*	40µM*	?	-2%	-11%	13%
CCCCN(Cc1ccco1)S(=O)(=O)c1ccc(-c2ccc(=O)[nH]n2)s1	25µM*	14%	nt	-6%	-3%	3%
O=C(NCc1ccccc1)c1ccc(CS(=O)(=O)c2c(Cl)cccc2Cl)o1	-4%	nt	nt	nt	3%	nt
CC(=O)ON=C1C=CC(=C(C#N)c2ccccc2)C=C1	nt	4µM*	nt	nt	?	nt
SMILES	Sm TGR block	RE007 growth inh	Giardia FBPA inh	NS1 function inh	TbPYK inhibitor	LmPK inhibitor
CSc1ccc(CNC(=O)CCn2ccc3cc(S(=O)(=O)N4CCC(C)CC4)ccc32)cc1	4%	nt	nt	nt	6%	nt
COc1ccc2c(CNCc3cccs3)c(C(=O)O)n(Cc3cccc(F)c3)c2c1	-1%	nt	nt	nt	-2%	nt
Cc1nc2ccccc2nc1CN1CCN(Cc2ccc(F)c(F)c2)C(CCO)C1 (stereo not given)	14µM*	7%	-5%	-1%	1%	0%
COc1cc(CN2CCCCCC2)cc(OC)c1	100µM*	-7%	-26%	6%	5%	2%
C=CCn1c(SCC(=O)NCCOC)nc2scc(-c3ccco3)c2c1=O	18µM*	-1%	-5%	2%	-9%	2%
Cc1ccccc1OC(=O)c1snnc1C	7%	nt	nt	nt	0%	nt
Cc1ccc(-n2nc(C(=O)Nc3ccc(Cl)cn3)c3c4ccccc4n(C)c3c2=O)cc1	1%	nt	nt	nt	4%	nt
COc1cccc(-n2c(-c3ccccc3F)nc3c(cnn3-c3ccc(C)cc3)c2=O)c1	-12%	nt	nt	nt	0%	nt
Cc1ccc(NC(=O)N2CCN(c3nnc(C)c4c(C)n(-c5ccccc5)nc34)CC2)c(Cl)c1	1%	nt	nt	nt	2%	nt
Cc1ccc(NC(=S)Nc2cccc3cnccc23)cc1C	?	-29%	?	-1%	-2%	1%
CCOCCc1nn2c(=O)cc(COC(=O)c3ccc(NC(=O)C(C)(C)C)cc3)nc2s1	-1%	nt	nt	nt	3%	nt
Cc1ccccc1CN1C(=O)c2ccccc2S(=O)(=O)c2ccc(C(=O)OCC3CCCO3)cc21 (stereo not given)	-3%	nt	nt	nt	-1%	nt
Cc1ccc(-n2nc(C(=O)Nc3ccc(F)cc3F)c3c4ccccc4n(C)c3c2=O)cc1	2%	nt	nt	nt	-3%	nt
COc1cc([C@@H]2OC[C@@H]3[C@H]2CO[C@@H]3c2ccc3c(c2)OCO3)ccc1O	nt	16%	nt	nt	-3%	nt
O=C(CC1SC(=O)N(c2ccccc2)C1=O)Nc1ccc(Cl)cc1 (stereo not given)	4µM*	0%	-9%	10%	-6%	3%
Oc1cc(O)cc(/C=C/c2ccc(O)c(O)c2)c1	22µM*	-18%[18.4 µM]	?	-3%	?	nt
Cc1cccc(C(C)C)c1NC(=O)C1CCCN1S(=O)(=O)c1cccc2nsnc12 (stereo not given)	1%	nt	nt	nt	3%	nt
CCCOc1ccc(CNC(=O)CN2C(=O)c3cccnc3Oc3ccc(C)cc32)cc1	1%	nt	nt	nt	-7%[15.4 µM]	nt
CC1(CCl)CN1S(=O)(=O)c1ccccc1 (stereo not given)	40µM*	4%	-3%	-2%	1%	2%
O=C(CCl)c1ccc2c(c1)CCN2C(=O)C1CC1	7.1µM*	nt	-10%	-45%	nt	-1%
Cc1ccc(CNC(=O)CN2C(=O)COc3ccc(S(=O)(=O)N4CCCCC4)cc32)o1	25µM*	13%	4%	3%	-2%	6%
Cc1ccc(NC(=O)Cn2c(=O)n(CC3CCCO3)c(=O)c3ccccc32)cc1 (stereo not given)	-9%	nt	nt	nt	-9%	nt
COc1ccc(C(=O)c2ccc(OC)c(Br)c2)cc1Br	10µM*	-4%	-4%	2%	1%	0%

Screening results (PubChem BioAssay)
